Among the data in the supplement of paper PMC6555819 are PBM binding z-score values, retold here.

What all share (assay): PBM binding z-score (relative to random genomic background probes); higher = stronger binding; sequences stand for … in GC…GCGATTGACAGCGTAGAATGAAGG
Test [1] concerns PPARg:RXRa DBDmut IVT, anti-RXR (DBD mutation: RXRa K156A/R161A, NR concentration 270 nM, RXRa partner concentration 90 nM). A digest of the protocol: (§1)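 For binding z-scores, the reference was random background probes on custom Agilent 4×180K protein-binding microarrays. These arrays were incubated 1 h with ligand-free nuclear receptor dimers in PBS pH 7.4, 2% milk, 0.02% Triton X-100, 1 mM DTT, 0.2 mg/mL BSA and 0.4 mg/ml salmon testes DNA. Fluorescence was scanned after antibody detection of each partner (one per run) and regression-normalized.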

The subject of test [2] is PPARg:RXRa IVT, anti-PPARg (NR concentration 270 nM, RXRa partner concentration 90 nM). A digest of the protocol:
as §1

The test system of test [3] is PPARg DBDmut:RXRa IVT, anti-PPARg (DBD mutation: PPARg1 K132A/R137A, NR concentration 270 nM, RXRa partner concentration 90 nM). An outline of the steps: as §1
Test [4] deals with PPARg DBDmut IVT, anti-PPARg (DBD mutation: PPARg1 K132A/R137A, NR concentration 270 nM). An outline of the steps: as §1
For test [5], the system named is PPARg homodimer (NR concentration 180 nM). A digest of the protocol:
as §1

In test [6] the test system is PXR:RXRa (NR concentration 270 nM, RXRa partner concentration 90 nM). A digest of the protocol:
as §1

The test system of test [7] is PXR homodimer (NR concentration 270 nM). An outline of the steps: as §1
Test [8] concerns RARa:RXR (NR concentration 270 nM, RXRa partner concentration 90 nM). An outline of the steps: as §1
The test system of test [9] is RARa homodimer (NR concentration 270 nM). A digest of the protocol:
as §1

The subject of test [10] is RARb:RXRa (NR concentration 270 nM, RXRa partner concentration 90 nM). An outline of the steps:
as §1

In test [11] the test system is RARb homodimer (NR concentration 270 nM). A digest of the protocol:
as §1

The subject of test [12] is RARg:RXRa (NR concentration 270 nM, RXRa partner concentration 90 nM). An outline of the steps:
as §1

For test [13], the system named is RARg homodimer (NR concentration 270 nM). A digest of the protocol:
as §1

The test system of test [14] is RXRa DBDmut IVT, anti-RXR (DBD mutation: RXRa K156A/R161A, NR concentration 90 nM). An outline of the steps:
as §1

Test [15] concerns RXRa homodimer (NR concentration 180 nM). An outline of the steps:
as §1

Test [16] concerns THRa:RXRa (NR concentration 90 nM, RXRa partner concentration 90 nM). An outline of the steps:
as §1

The test system of test [17] is THRa homodimer (NR concentration 90 nM). An outline of the steps:
as §1

Test [18] deals with VDR homodimer (NR concentration 270 nM). A digest of the protocol: as §1

On to TCGAGTAGGTTAGTCGTGGCATTCAGCCAACATA, for which the PBM binding z-score in test [1] is 2.28; in test [2], 1.66; in test [3], -0.875; in test [4] it was -1.07; in test [5], -0.343; in test [6], -0.558. In addition, the PBM binding z-score in [7] is -0.596; in [8], -0.421; in test [9], -0.619; in test [10] it was -0.00522; in test [11] it was -0.359; in [12], -0.49. The PBM binding z-score in [13] was -0.451; in test [14] it was -0.0351; in test [15], -0.388; in [16], -0.461; in test [17], -1.11; in [18], -0.659.
Consider ATATGTAGGTTAATGGTCATTCAGGTTGGTTCGC, for which the PBM binding z-score was found to be 7.35 in [1]; 7.31 in test [2]; 4.17 in test [3]; 3.57 in [4]; 2.47 in test [5]; 1.23 in test [6]. Moreover, the PBM binding z-score in test [7] was 0.787; in test [8], 0.723; in [9] it was 1.49; in test [10], 1.45; in [11], 1.75; in [12], 1.02. Further, the PBM binding z-score in [13] is 1.11; in test [14], 0.788; in test [15], 1.14; in [16], 0.905; in test [17] it was 0.945; in [18], 1.34.
For TCTTGTAGATCAAAAGGAGGTTAAGAAAGATCGA, the PBM binding z-score was 1.99 in test [1]; 1.45 in [2]; 0.192 in test [3]; 0.409 in [4]; 0.066 in test [5]; 0.871 in [6]. Further, the PBM binding z-score in test [7] is 0.0133; in test [8], 1.12; in test [9], 0.597; in test [10] it was 0.428; in test [11] it was 0.201; in test [12], 0.79. Also, the PBM binding z-score was 0.0979 in test [13]; 0.622 in test [14]; 1.17 in [15]; 1.09 in [16]; -0.613 in test [17]; 0.16 in test [18].
Turning to TTACCAAGGTGAAGGTCGTTGCTCCCTCTGTAGA, the PBM binding z-score in [1] was 2.04; in test [2] it was 3.56; in [3] it was -0.269; in [4] it was 0.0241; in test [5] it was 1.17; in test [6], 1.46. Also, the PBM binding z-score in [7] was 0.225; in [8] it was 1.65; in test [9], -0.269; in test [10] it was 2.39; in test [11], 2.04; in test [12], 1.25. Further, the PBM binding z-score is 1.15 in [13]; 0.573 in test [14]; 1.59 in [15]; 2.37 in test [16]; 1.06 in test [17]; 1.43 in test [18].
Turning to GGAACGAGGGCAAGTTGATAGAAGAGTTTGATGG, the PBM binding z-score was 3.6 in test [1]; 2.75 in [2]; -0.45 in test [3]; 0.0544 in test [4]; 0.482 in test [5]; 0.801 in test [6]. Moreover, the PBM binding z-score in [7] was found to be 0.693; in test [8], 0.45; in test [9] it was 0.336; in [10], 2.64; in test [11] it was 1.5; in test [12], 1.55. The PBM binding z-score is 2.06 in [13]; 2.22 in test [14]; 0.775 in test [15]; 1.2 in test [16]; 0.164 in [17]; 1.7 in test [18].
As to ATCGATAGGTCGACGAGGTGAGTATACACCGTTT, the PBM binding z-score in [1] is -0.138; in test [2] it was 0.962; in test [3] it was 0.958; in test [4] it was -0.138; in test [5], 0.219; in [6], 0.735. For the same sequence, the PBM binding z-score in test [7] came to 0.0845; in [8], 1.6; in test [9], 0.235; in [10], 1.65; in test [11], 0.959; in test [12], 1.8. In addition, the PBM binding z-score in test [13] is 1.82; in test [14], 0.0347; in test [15], 1.67; in test [16], 2.59; in [17] it was 0.488; in test [18], 0.231.
For the sequence CAAACTAGGTCACGAAAGGTCAAGGTCGAATGAC, the PBM binding z-score turned out to be 8.73 in [1]; 9.06 in [2]; 5.16 in [3]; 2.59 in test [4]; 5.42 in [5]; 6.88 in [6]. Further, the PBM binding z-score in test [7] is 3.03; in test [8], 7.71; in [9] it was 3.81; in test [10], 5.62; in test [11], 6.07; in test [12] it was 7.93. The PBM binding z-score is 8.86 in [13]; 2.21 in test [14]; 8 in [15]; 5.14 in [16]; 3.71 in test [17]; 4.2 in test [18].
Take CCTGCTAGGTCAACGGTCAGCTAAAGCAGCTCGC: the PBM binding z-score in test [1] is 4.82; in test [2], 4.76; in test [3], 0.645; in test [4], -0.543; in test [5] it was 2.2; in [6] it was 1.8. Also, the PBM binding z-score in [7] is -0.372; in [8], 2.89; in test [9] it was 0.262; in test [10], 4.45; in test [11], 3.72; in test [12], 4.6. Further, the PBM binding z-score in [13] turned out to be 5.11; in test [14] it was 2.02; in test [15], 3.13; in test [16] it was 2.79; in test [17], 0.878; in test [18] it was 0.529.
